Compound activity from PubChem.
D1 potentiator: potentiators of human D1 dopamine receptor; HEK293 TREx D1 cells, calcium flux, dopamine EC20 potentiation; 360,000 compounds, 0.036% hits; AID 504651; P21728; potentiation, % at 10 µM; in the data active = potentiation above about 30%; also: 0% is about no effect
Target sequence (P21728 whole entry, looked up): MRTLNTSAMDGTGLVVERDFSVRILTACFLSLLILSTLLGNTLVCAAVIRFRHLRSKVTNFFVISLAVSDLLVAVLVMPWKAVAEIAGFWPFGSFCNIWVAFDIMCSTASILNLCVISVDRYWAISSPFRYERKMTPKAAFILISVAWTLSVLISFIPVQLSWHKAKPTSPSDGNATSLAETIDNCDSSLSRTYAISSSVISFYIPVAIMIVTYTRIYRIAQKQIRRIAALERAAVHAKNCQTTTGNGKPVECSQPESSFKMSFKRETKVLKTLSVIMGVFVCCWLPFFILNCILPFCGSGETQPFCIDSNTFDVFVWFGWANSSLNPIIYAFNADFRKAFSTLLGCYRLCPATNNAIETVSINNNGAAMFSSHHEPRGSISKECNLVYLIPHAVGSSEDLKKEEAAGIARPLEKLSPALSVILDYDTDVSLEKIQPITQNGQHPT
TRHR PAM: allosteric enhancers of human TRH receptor. P34981. TRHR cells, fluo-8 calcium fluorescence, EC20 TRH enhancement. enhancement, % at 2 µM. 360,000 compounds, 0.66% hits; in the data active = enhancement above about 30%; also: 0% is about no effect
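TRHR-expressing cells loaded with fluo-8 calcium dye were read kinetically (ex 480/em 530) during compound addition, then stimulated with an EC20 of TRH (10 nM final). Enhancement of the Gq-mediated intracellular calcium response was scored.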
D1 antagonist: blocks dopamine activation of the human D1 receptor; P21728; HEK293 TREx D1 cells, calcium flux, dopamine EC80; stronger effect = lower value; activity change, negative = inhibition, % at 10 µM; 360,000 compounds, 3.2% hits; in the data active = activity change below about -30%; also: % is scaled to controls: 0 for no effect and ±100 for the full control effect
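After overnight tetracycline induction at 30 C, force-coupled D1 HEK293 cells took up a no-wash calcium dye at room temperature. Compounds were added and monitored 180 s, and the response to EC80 dopamine was then recorded.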
D1 agonist: human D1 receptor agonism; HEK293 T-REx D1 cells, calcium flux, agonist mode; activation, % at 2 µM; 360,000 compounds, 1% hits; also: 0% is about no effect
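Inducible HEK293 T-REx D1 cells, force-coupled to calcium signalling, were plated at 4000 cells/well with tetracycline and held overnight at 30 C. After no-wash calcium dye loading, compound-evoked calcium rise over 180 s flagged agonists.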
Epigenetic reg: derepresses silenced GFP reporter in murine cells. murine LDR cells, GFP reporter derepression, 30 h. Potency, µM (series often up to 53.9 µM), for inactives: top-dose GFP activation, actives largely listed as activators. 280,000 compounds, 0.2% hits; active = well fitted activation curve with a large enough effect; inconclusive = small, poorly fitted or top-dose-only effect; also: potency is read from the fitted curve at half-maximal effect; % of control where 0% means no effect; nearly all actives have a fitted effect of over 60% in size
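Derepression of a silenced CMV-GFP reporter in murine LDR cells is scored by enumerating GFP-positive cells with a laser-scanning microplate cytometer after 30 hours of treatment at 37 C.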
TRHR agonist: activates the human TRH receptor; 360,000 compounds, 0.18% hits; TRHR cells, calcium flux fluo-8, FDSS agonist mode; AID 493084; activation, % at 2 µM; P34981; also: 0% is about no effect
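Agonist-mode FDSS calcium read (Ex 480/Em 530, 1 s cycles) in 1536-well TRHR cells with fluo-8 dye, after 10-cycle baseline and 23 nL compound addition; TRH at EC20 (10 nM final) added afterwards for the enhancer phase.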
An asterisk follows results filed as active; ? = inconclusive; . = no result shown; ! = not active in a repeat; [ ] = remark or other dose. A selection: hits, their analogues and other compounds. The true share with any hit is near 4.6%. Rule as the data show it, unless noted: active = activation above about 30%; inactive = the rest.

SMILES | D1 potentiator | TRHR PAM | D1 antagonist | D1 agonist | Epigenetic reg | TRHR agonist
NC(=O)CC(NC(=O)Cc1ccc(Br)cc1)c1ccc(N2CCCCCCC2)c([N+](=O)[O-])c1 (centres undefined) | -1.6 | 9.2 | -6.6 | 0.1 | . | -0.7
COc1ccc(NC(=O)c2c(NCc3cccc(F)c3)sc3c2CCC3)c(OC)c1 | 10.2 | 3.9 | 1.7 | 2.3 | 1.1% | 0.0
Cc1nn(-c2ccc(F)cc2F)c2c1-c1nc(N3CCCC3)ncc1CC2 | -17.6 | 0.1 | -41.5* | 0.4 | -1.0% | -0.2
CCN1C(=O)/C(=C/C=C2/Sc3ccccc3N2CCO)SC1=S | 1.8 | 7.5 | 6.8 | 32.1* | 0.4% | 7.7
COC(=O)c1cccc(Nc2nn3c(=O)c4cc5c(cc4nc3s2)OCO5)c1 | -0.1 | -0.9 | -4.2 | -1.3 | -2.3% | 0.3
Cc1cc(C)nc(NC(=O)/C=C/c2cccs2)c1 | 3.7 | -0.4 | -12.1 | -0.1 | -1.0% | -0.7
Cn1c(=O)n(Cc2ccc(Cl)cc2)c2ccccc21 | -5.2 | -7.1 | -33.1* | -2.9 | -1.3% | 0.1
CC1C(=O)N2CCCc3cc(S(=O)(=O)Nc4ccccc4C(N)=O)cc1c32 (centres undefined) | -3.9 | 32.3* | -5.2 | 2.2 | . | 0.3
c1cncc(-c2ccnc3ncnn23)c1 | -0.5 | 33.1* | -2.9 | 3.7 | 1.3% | 0.1
CC(C)=CCC/C(C)=C/CO/N=C1/C[C@@H](O)[C@@H](O)[C@@H]2[C@@H]3C(=O)N([C@@H](C)c4ccccc4)C(=O)[C@H]3CC[C@@H]12 | . | . | . | . | 0.0%[10.1 µM] | .
O=C(Nc1ccc2nc(SCC(=O)N3CCc4ccccc43)sc2c1)c1ccccc1 | -1.4 | -2.2 | -26.8 | 6.9 | -3.2% | 0.7
COc1ccc(C2(C(N)=O)CCCCC2)cc1OC | 0.1 | -6.2 | -2.1 | 4.2 | -3.9% | -0.2
Cc1oc(-c2cccc(Cl)c2)nc1CN1CCCC(C(=O)NCCc2ccc(Cl)cc2)C1 (centres undefined) | -0.6 | 27.0 | 4.2 | 3.0 | 0.8% | 0.6
C/C(=N\NC(=O)c1nnn(-c2nonc2N)c1-c1ccccc1)c1ccco1 | 3.0 | 23.4 | 34.0 | 66.0* | . | 14.0
Clc1ccc(OCCCn2ccnc2)c(Br)c1 | -1.9 | -1.1 | -4.7 | 15.4 | -2.4% | 0.0
O=C(c1ccc(N2CCCC2=O)cc1)N1CCN(c2ccc(Cl)cc2)CC1 | -8.2 | 14.2 | 5.9 | 3.6 | . | -0.4
O=C(Nc1ccccc1Oc1cccnc1)C1CCCN(C/C=C/c2ccc(F)cc2)C1 (centres undefined) | 1.0 | 0.5 | -30.3* | 4.9 | . | -0.8
CCOc1ccc(CCNC(=O)CN2C(=O)NC3(CCCC3)C2=O)cc1OCC | -6.9 | -4.8 | -39.2* | 2.4 | . | 0.9
Cc1ccccc1OCC(O)CN(CCO)Cc1ccccc1 (centres undefined) | -0.8 | -7.7 | -47.5* | 0.5 | 5.2% | -0.2
CCOC(=O)C1CCCN(c2c(NCCCN(CC)c3cccc(C)c3)c(=O)c2=O)C1 (centres undefined) | -11.0 | 76.2* | -15.8 | 1.5 | 0.0% | -0.1
Fc1ccc2[nH]c3c(NCc4ccccc4)ncnc3c2c1 | -10.1 | -2.7 | -40.3* | 25.7 | . | 8.3
CC(=O)NC(CC(C)C)C(=O)NC(Cc1ccccc1)C(N)=O (centres undefined) | -2.5 | 15.0 | -14.5 | -1.2 | -1.4% | -1.7
COc1ccc(CNC(=O)C2CC(c3ccc(F)cc3)=NO2)cc1 (centres undefined) | -2.8 | 7.7 | -14.2 | 4.0 | 0.0% | -0.8
COC(=O)C/C=C\[C@@H](C)[C@@H](/C=N\OC[C@@H](O)COCc1ccco1)NS(=O)(=O)c1ccc(C)cc1 | . | . | . | . | 0.8%[10.1 µM] | .
O=S(=O)(NCc1ccccc1)c1ccc(-c2cnc(C3CC3)o2)cc1 | -4.6 | 2.2 | -38.4*! | 9.1 | 4.4% | -0.3
SMILES | D1 potentiator | TRHR PAM | D1 antagonist | D1 agonist | Epigenetic reg | TRHR agonist
O=c1cc(CSc2ncn[nH]2)[nH]c2c(Cl)cccc12 | -0.8 | 1.8 | -19.5 | 1.2 | -3.1% | 0.1
S=c1[nH]nc(-c2ccccc2Cl)n1/N=C/C=C/c1ccco1 | -4.0 | 18.8 | -35.7* | 1.2 | -1.0% | 0.4
Cc1cc(C)c(C)c(S(=O)(=O)NCCC(=O)O)c1C | . | . | . | . | -3.1% | .
Cc1cccc(CNC(=O)c2cccc(NC(=O)N3CCSc4ncccc43)c2)c1 | -4.1 | -4.8 | -34.9* | 1.2 | -0.1% | -0.4
CCN(C(=O)CN1c2ccccc2CC1C)c1c(N)n(Cc2ccccc2)c(=O)[nH]c1=O (centres undefined) | 45.5* | 1.4 | -0.6 | 2.0 | 4.1% | 0.4
COc1ccc(N2CCN(c3ncnc4c3nnn4Cc3ccccc3Cl)CC2)cc1 | -12.0 | 5.5 | -41.8* | 8.3 | 0.0% | -0.4
Cc1ccc(-c2c(C#N)c(N)nc3c2CCCC3)o1 | -0.5 | 4.1 | 24.1 | 39.3* | 7.9% | 0.0
CCN(CCCNC(=O)c1cc(Nc2ccccc2OC)nc2ccccc12)c1cccc(C)c1 | -2.6 | -2.8 | -35.2* | 0.8 | 6.1% | 1.6
CCc1ccc2occ(CC(=O)NCc3ccccc3)c2c1 | -0.3 | 10.2 | -12.9 | 49.0* | 1.9% | -1.3
COc1ccc(-n2c(=O)[nH]cc(C(=O)N3CCCc4ccccc43)c2=O)cc1 | -3.1 | 0.2 | -30.8* | 2.4 | 1.9% | -0.8
C=CCSc1ncc(CO)n1Cc1ccccc1 | 2.3 | 5.0 | -50.2* | -1.0 | -1.6% | -0.7
Cc1ccccc1C(=O)Nc1c(C(=O)N(CCN(C)C)Cc2ccco2)oc2ccccc12 | -5.1 | -2.7 | -11.0 | 9.9 | . | 1.3
O=C(Nc1c(Cl)cccc1Cl)c1cc(-c2cccc(O)c2)on1 | -0.5 | 3.1 | -50.2* | 47.4* | -1.8% | -0.8
Cc1sc2ncnc(N3CCC(C(=O)NNC(=O)COc4ccccc4Cl)CC3)c2c1C | -14.2 | 11.9 | 4.9 | 12.0 | . | -0.1
N#Cc1cccc(C#N)c1Oc1ccc(S(=O)(=O)Nc2ccc(Cl)cc2)cc1 | -3.9 | 2.2 | -38.4* | 12.2 | 0.1% | 2.3
CCn1c(=N)n(CC(=O)c2ccc(Br)s2)c2ccccc21 | -1.4 | -13.6 | 9.0 | 9.7 | -1.1% | -0.3
